Compound activity from PubChem.
PLCb3 inh = human PLC-beta3 inhibitors, primary screen, biochemical, fluorescence; inhibition, % at 12.2 µM; Purified PLC-beta3, fluorogenic substrate; 370,000 compounds, 0.18% hits;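 further: 0% = median of compound wells on plate and 100% = full blocker control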
ADAM10 inh = human ADAM10 inhibitors, primary screen, biochemical, QFRET, HTS | recombinant ADAM10, EDANS/DABCYL FRET peptide cleavage, 3 h | 370,000 compounds, 0.62% hits | inhibition, % at 7 µM | AID 720582, 2013 | Disintegrin and metalloproteinase domain-containing protein 10 (Homo sapiens), O14672;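 active means inhibition above a per-campaign cutoff equal to the mean of compounds falling between control-based bounds plus 3 SD, cut at about 20% in these data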;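 further: 0% = DMSO wells while the 100% control is not disclosed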
ADAM17 inh = ADAM17 inhibitors, primary screen, biochemical, QFRET; Disintegrin and metalloproteinase domain-containing protein 17 (Homo sapiens), P78536; recombinant ADAM17, EDANS/DABCYL FRET peptide cleavage; inhibition, % at 6.95 µM; 370,000 compounds, 0.83% hits; AID 720648, 2013;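 active means inhibition above the mean of compounds lying between control limits plus 3 SD, set per campaign, cut at about 8.5% in these data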;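 further: 0% = DMSO-only wells as the low control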
proKLK7 act = proKLK7 zymogen activators, primary screen, biochemical, fluorescence intensity; purified proKLK7, EDANS-DABCYL substrate fluorescence; 100% is mature enzyme control, 0% vehicle; AID 652039, 2013; Kallikrein-7 (Homo sapiens), P49862; 370,000 compounds, 0.9% hits; activation, % at 7 µM;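 active means activation above the mean of all tested compounds plus 3 SD, computed per campaign excluding outliers beyond control limits, cut at about 13% in these data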
PLC-gamma1 inh = PLC-gamma1 enzyme inhibitors, primary screen, biochemical, fluorescence, purified enzyme; 1-phosphatidylinositol 4,5-bisphosphate phosphodiesterase gamma-1 (Homo sapiens), P19174; fluorogenic substrate; inhibition, % at 12.2 µM; 370,000 compounds, 0.84% hits; AID 720700, 2013; in the data active means inhibition above about 9.5%
Target sequence (P19174 whole entry, looked up): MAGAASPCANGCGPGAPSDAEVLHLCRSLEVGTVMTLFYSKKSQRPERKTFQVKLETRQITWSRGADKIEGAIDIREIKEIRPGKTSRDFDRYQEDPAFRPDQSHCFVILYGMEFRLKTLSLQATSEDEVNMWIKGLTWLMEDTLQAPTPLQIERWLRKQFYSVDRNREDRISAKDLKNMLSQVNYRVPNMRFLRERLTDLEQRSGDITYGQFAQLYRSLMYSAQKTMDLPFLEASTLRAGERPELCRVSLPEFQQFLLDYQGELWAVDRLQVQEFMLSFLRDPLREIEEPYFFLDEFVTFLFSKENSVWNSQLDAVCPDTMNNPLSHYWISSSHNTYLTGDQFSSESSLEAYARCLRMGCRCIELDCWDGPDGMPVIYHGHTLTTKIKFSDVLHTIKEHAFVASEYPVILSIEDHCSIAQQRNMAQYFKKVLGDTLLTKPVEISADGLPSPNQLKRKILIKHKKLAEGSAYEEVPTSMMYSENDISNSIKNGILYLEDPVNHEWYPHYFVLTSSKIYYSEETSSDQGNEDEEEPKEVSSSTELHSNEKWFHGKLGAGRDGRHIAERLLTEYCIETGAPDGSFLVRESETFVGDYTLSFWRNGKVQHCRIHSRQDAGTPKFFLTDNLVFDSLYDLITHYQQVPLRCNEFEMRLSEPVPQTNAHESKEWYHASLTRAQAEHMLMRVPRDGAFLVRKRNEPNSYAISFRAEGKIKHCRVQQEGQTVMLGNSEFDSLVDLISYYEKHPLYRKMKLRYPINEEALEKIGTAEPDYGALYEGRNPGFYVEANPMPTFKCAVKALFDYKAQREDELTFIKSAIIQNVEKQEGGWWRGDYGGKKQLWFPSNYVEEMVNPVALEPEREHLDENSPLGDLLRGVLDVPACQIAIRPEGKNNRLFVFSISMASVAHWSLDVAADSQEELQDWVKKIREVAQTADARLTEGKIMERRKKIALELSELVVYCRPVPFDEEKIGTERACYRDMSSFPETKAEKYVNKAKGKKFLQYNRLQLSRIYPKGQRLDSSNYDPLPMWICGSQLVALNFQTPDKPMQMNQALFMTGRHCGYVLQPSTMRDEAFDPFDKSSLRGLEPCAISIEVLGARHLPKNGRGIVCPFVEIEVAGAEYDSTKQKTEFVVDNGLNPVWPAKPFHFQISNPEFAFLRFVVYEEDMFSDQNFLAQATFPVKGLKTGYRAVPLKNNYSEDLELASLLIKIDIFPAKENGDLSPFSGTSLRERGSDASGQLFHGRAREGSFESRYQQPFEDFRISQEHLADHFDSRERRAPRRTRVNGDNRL
PLCgamma1 ctr = PLC-gamma1 enzyme inhibitors, counter-screen for PLC-beta3 inhibitor project, biochemical, fluorescence | shares compounds with PLC-gamma1 inh | purified PLC-gamma1, fluorogenic substrate | inhibition, % at 12.3 µM | 3,300 compounds, 3.1% hits; in the data active means inhibition above about 9.5%
PLCbeta3 conf = PLC-beta3 inhibitor confirmation, biochemical, fluorescence, purified enzyme | inhibition, % at 12.3 µM | fluorogenic substrate fluorescence | 3,300 compounds, 1% hits | shares compounds with PLC-gamma1 inh
* = called active by the depositor; ! = not active in a repeat. This is a sample that favours compounds with a hit; in the whole collection about 2.9% have one here. Unless noted, no stated cut-off is given here; in the data, active means inhibition above about 11%; inactive means the rest.

For S=C(NCc1ccco1)Nc1cc(-c2ccccc2)[nH]n1 the results were PLCb3 inh -6, ADAM10 inh 2, ADAM17 inh 7, proKLK7 act 0, PLC-gamma1 inh 9.6*, PLCgamma1 ctr -5 and PLCbeta3 conf -5.
CCOC(=O)C(=NC1CCS(=O)(=O)C1)NNc1ccc(Br)cc1 (stereo not drawn) was read as PLCb3 inh -10, ADAM10 inh -6, ADAM17 inh 3, proKLK7 act 0 and PLC-gamma1 inh -5.
For Cn1c(C(=O)NCCCN2CCOCC2)cc2c(=O)n(C)c3ccccc3c21 the results were PLCb3 inh -8, ADAM10 inh -49, ADAM17 inh -10, proKLK7 act -1 and PLC-gamma1 inh -7.
`CC(C)C[C@@H](CN1CCC[C@H]1CN1C(=O)C(=O)NC[C@@H]1Cc1ccc(O)cc1)N1C[C@H](Cc2ccccc2)N(CC2CCCCC2)C(=O)C1=O` gave PLCb3 inh -4, ADAM10 inh -6, ADAM17 inh 0, proKLK7 act 1, PLC-gamma1 inh 10*, PLCgamma1 ctr -5 and PLCbeta3 conf -3.
COc1ccc(/C=C2/CN(Cc3ccc(OC)cc3OC)C3=N[C@H](c4ccccc4)CC(=O)N32)cc1 was read as PLCb3 inh -31, ADAM10 inh -4, ADAM17 inh 2, proKLK7 act -2 and PLC-gamma1 inh -22.
Screening COc1ccc(/C=N/NC2=NCCCCC2)cc1 returned PLCb3 inh 1, ADAM10 inh 5, ADAM17 inh -2, proKLK7 act 0, PLC-gamma1 inh 10*, PLCgamma1 ctr -2 and PLCbeta3 conf 1.
Screening O=C(Cc1ccccc1)Nc1ccc(N2CCOCC2)cc1N1CCOCC1 returned PLCb3 inh 7, ADAM10 inh 12, ADAM17 inh 7, proKLK7 act 0, PLC-gamma1 inh 15*, PLCgamma1 ctr -6 and PLCbeta3 conf -4.
COc1cccc(-c2cc(C(=O)NCC3CCCO3)c3cc(Br)cc(C)c3n2)c1 (stereo not drawn) was read as PLCb3 inh -7, ADAM10 inh -5, ADAM17 inh -1, proKLK7 act 0 and PLC-gamma1 inh -1.
For CSc1ccccc1NC(=O)CN(C)C(=O)/C=C/c1ccccc1 the results were PLCb3 inh -4, ADAM10 inh -16, ADAM17 inh -3, proKLK7 act 0, PLC-gamma1 inh 10*, PLCgamma1 ctr 2 and PLCbeta3 conf 8.
Screening CCCNC(=O)C1(C)CCCN(C(=O)CN2C(=O)c3ccccc3C2=O)C1 (stereo not drawn) returned PLCb3 inh -6, ADAM10 inh -12, ADAM17 inh -4, proKLK7 act 0, PLC-gamma1 inh 10*, PLCgamma1 ctr -3 and PLCbeta3 conf 1.
COCCCNc1nc2c(c(=O)n(Cc3ccc(OC)cc3)c(=O)n2C)n1C was read as PLCb3 inh 3, ADAM10 inh 7, ADAM17 inh 3, proKLK7 act 0, PLC-gamma1 inh 10*, PLCgamma1 ctr -2 and PLCbeta3 conf -10.
Screening CC(C)(C)OC(=O)C[C@@H]1C/C=C\C[C@H](CC(=O)N(CCO)Cc2ccccc2)C(=O)NCCOC1=O returned PLCb3 inh 17*, ADAM10 inh 3, ADAM17 inh 3, proKLK7 act 0, PLC-gamma1 inh 6, PLCgamma1 ctr -9 and PLCbeta3 conf -6.
For N/C(=N\OC(=O)c1ccccc1Cl)c1ccncc1 the results were PLCb3 inh -2, ADAM10 inh 7, ADAM17 inh 3, proKLK7 act 0, PLC-gamma1 inh 10*, PLCgamma1 ctr -2 and PLCbeta3 conf -3.
Screening CCCn1c(SCC(=O)N2CCN(C(C)=O)CC2)nc2sc3c(c2c1=O)CCC3 returned PLCb3 inh 0, ADAM10 inh -1, ADAM17 inh 8, proKLK7 act 0 and PLC-gamma1 inh 3.
`CCc1cccc(NC(=O)CN(c2ccc(OC)cc2)S(=O)(=O)c2c(C)n[nH]c2C)c1` gave PLCb3 inh 11*, ADAM10 inh 5, ADAM17 inh 4, proKLK7 act 0, PLC-gamma1 inh 14*, PLCgamma1 ctr 16* and PLCbeta3 conf 13*.
For CSc1ccc(-c2csc(N3CCC(C(N)=O)CC3)n2)cc1 the results were PLCb3 inh -38, ADAM10 inh -26, ADAM17 inh -6 and PLC-gamma1 inh -28.
CCNC(=O)COc1ccc(CC)cc1 was read as PLCb3 inh 7, ADAM10 inh 6, ADAM17 inh 2, proKLK7 act 0 and PLC-gamma1 inh 5.
Screening COc1ccccc1C(=O)COC(=O)/C=C/c1ccccc1 returned PLCb3 inh -3, ADAM10 inh 15, ADAM17 inh -1, proKLK7 act 0, PLC-gamma1 inh 9.6*, PLCgamma1 ctr -6 and PLCbeta3 conf -12.
For CSc1nc2n(n1)C(c1cccs1)C1=C(CCCC1=O)N2 (stereo not drawn) the results were PLCb3 inh -129, ADAM10 inh -102, ADAM17 inh -35, proKLK7 act -20 and PLC-gamma1 inh -80.
`O=S(=O)(NCc1ccc(Cl)cc1)c1ccc(Br)cc1C1CC[C@@H](O)C1` (stereo partly drawn) gave PLCb3 inh -2, ADAM10 inh 7, ADAM17 inh 8, proKLK7 act -1 and PLC-gamma1 inh 6.
Screening Cc1ccc(S(=O)(=O)N(C)c2ccc(OC(=O)c3cc(=O)[nH]c4ccccc34)cc2)cc1 returned PLCb3 inh -6, ADAM10 inh -20, ADAM17 inh -4, proKLK7 act 0 and PLC-gamma1 inh -3.
Screening N#Cc1ccc(C23OCCN2CCn2c3c3ccccc3[n+]2[O-])cc1 (stereo not drawn) returned PLCb3 inh -103, ADAM10 inh -96, ADAM17 inh -31, proKLK7 act 3 and PLC-gamma1 inh -72.
COc1ccc(N/N=C(\C#N)C(=N)SCc2ccccc2)cc1 was read as PLCb3 inh 2, ADAM10 inh 8, ADAM17 inh 4, proKLK7 act 0, PLC-gamma1 inh 9.6*, PLCgamma1 ctr 6 and PLCbeta3 conf 2.
COc1cc2ccccc2cc1C(=O)Nc1nccs1 was read as PLCb3 inh -28, ADAM10 inh -98, ADAM17 inh -21, proKLK7 act 0 and PLC-gamma1 inh -24.
